# In the supplement of paper PMC10849652:
# The full data set covers some 7,900 targets. This sample favours those with a hit. About 0.6% of all pairs of compound and target were hits. Unmarked numbers belong to inactive results.
# Compound: C1COCCN1CCN2C3=CC=CC=C3N=C2NC(=O)C4=CC(=CC=C4)[N+](=O)[O-] [IRAK-1-4 Inhibitor I]
# Assay: log2 fold change, soluble protein after heating vs DMSO (PISA); higher = thermal stabilisation; K562 cells, 10 uM, 30 min; active = over 0.2 and 3.5 SD of the protein, either way, in both replicates (recomputed)
# Procedure, shortened: (§1)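 K562 cells at 2×10^6 cells/mL were given 10 μM compound for 30 min. Aliquots then went through 3 min of heating across 48°C-58°C, were pooled, and were extracted in PBS with 0.5% NP-40 at 4°C, and the supernatant after 21,000xg for 90 min was quantified by TMTpro 16plex LC-MS/MS with channel sums equalised. Thermal stability relative to control samples, from duplicates, is given as log2 fold change.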
# Sequence of UniProt Q502W6 (Q502W6 whole entry, looked up): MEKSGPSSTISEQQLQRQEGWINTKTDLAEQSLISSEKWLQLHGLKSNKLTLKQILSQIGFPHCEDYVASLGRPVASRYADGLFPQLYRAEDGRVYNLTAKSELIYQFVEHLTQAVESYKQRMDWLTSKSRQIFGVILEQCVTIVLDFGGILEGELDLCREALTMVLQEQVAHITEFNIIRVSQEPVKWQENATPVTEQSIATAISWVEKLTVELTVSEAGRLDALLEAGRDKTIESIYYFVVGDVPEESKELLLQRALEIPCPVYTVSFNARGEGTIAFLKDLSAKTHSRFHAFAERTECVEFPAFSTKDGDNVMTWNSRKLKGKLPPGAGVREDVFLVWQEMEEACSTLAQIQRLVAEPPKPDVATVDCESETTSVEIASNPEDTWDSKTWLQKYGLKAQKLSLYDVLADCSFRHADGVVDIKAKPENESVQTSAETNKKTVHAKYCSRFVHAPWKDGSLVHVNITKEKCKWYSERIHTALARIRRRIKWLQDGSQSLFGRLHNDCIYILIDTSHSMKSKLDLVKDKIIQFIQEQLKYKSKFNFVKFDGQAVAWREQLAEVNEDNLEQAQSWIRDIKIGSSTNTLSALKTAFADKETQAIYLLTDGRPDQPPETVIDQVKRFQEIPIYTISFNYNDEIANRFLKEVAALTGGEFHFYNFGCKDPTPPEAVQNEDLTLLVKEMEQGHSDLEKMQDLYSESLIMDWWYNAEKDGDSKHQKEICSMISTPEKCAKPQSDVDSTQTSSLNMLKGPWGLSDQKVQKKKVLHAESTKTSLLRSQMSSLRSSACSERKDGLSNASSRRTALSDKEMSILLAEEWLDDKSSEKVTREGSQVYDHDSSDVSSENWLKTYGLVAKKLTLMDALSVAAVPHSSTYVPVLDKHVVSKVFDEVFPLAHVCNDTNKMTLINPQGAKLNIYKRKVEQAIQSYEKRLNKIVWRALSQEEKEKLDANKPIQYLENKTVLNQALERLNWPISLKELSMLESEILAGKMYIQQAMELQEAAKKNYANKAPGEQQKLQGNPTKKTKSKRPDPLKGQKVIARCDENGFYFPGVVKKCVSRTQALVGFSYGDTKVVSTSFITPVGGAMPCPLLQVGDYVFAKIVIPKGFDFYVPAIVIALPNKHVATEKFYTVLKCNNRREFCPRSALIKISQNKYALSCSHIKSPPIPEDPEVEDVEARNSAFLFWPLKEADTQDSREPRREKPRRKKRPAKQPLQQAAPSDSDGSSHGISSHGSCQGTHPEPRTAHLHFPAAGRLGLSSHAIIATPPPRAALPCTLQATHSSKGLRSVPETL
# Sequence of UniProt Q86SZ2 (Q86SZ2 whole entry, looked up): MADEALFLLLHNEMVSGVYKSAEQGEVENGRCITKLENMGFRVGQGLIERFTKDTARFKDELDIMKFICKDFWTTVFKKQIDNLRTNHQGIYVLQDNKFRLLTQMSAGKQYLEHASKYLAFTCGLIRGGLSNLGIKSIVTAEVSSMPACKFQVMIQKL
# Sequence of UniProt Q8TBZ6 (Q8TBZ6 whole entry, looked up): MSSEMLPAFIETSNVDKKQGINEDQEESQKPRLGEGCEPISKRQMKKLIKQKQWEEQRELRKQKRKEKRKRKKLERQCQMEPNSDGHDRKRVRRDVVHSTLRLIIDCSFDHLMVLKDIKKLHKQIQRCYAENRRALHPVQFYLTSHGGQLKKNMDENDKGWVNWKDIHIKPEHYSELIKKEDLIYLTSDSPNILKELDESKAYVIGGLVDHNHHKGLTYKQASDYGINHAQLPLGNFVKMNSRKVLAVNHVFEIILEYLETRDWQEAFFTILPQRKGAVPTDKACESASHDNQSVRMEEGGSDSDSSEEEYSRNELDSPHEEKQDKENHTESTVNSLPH
# Sequence of UniProt Q9UDW1 (Q9UDW1 whole entry, looked up): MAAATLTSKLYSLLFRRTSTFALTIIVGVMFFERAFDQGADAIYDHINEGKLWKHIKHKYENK
# Sequence of UniProt Q93009 (Q93009 whole entry, looked up): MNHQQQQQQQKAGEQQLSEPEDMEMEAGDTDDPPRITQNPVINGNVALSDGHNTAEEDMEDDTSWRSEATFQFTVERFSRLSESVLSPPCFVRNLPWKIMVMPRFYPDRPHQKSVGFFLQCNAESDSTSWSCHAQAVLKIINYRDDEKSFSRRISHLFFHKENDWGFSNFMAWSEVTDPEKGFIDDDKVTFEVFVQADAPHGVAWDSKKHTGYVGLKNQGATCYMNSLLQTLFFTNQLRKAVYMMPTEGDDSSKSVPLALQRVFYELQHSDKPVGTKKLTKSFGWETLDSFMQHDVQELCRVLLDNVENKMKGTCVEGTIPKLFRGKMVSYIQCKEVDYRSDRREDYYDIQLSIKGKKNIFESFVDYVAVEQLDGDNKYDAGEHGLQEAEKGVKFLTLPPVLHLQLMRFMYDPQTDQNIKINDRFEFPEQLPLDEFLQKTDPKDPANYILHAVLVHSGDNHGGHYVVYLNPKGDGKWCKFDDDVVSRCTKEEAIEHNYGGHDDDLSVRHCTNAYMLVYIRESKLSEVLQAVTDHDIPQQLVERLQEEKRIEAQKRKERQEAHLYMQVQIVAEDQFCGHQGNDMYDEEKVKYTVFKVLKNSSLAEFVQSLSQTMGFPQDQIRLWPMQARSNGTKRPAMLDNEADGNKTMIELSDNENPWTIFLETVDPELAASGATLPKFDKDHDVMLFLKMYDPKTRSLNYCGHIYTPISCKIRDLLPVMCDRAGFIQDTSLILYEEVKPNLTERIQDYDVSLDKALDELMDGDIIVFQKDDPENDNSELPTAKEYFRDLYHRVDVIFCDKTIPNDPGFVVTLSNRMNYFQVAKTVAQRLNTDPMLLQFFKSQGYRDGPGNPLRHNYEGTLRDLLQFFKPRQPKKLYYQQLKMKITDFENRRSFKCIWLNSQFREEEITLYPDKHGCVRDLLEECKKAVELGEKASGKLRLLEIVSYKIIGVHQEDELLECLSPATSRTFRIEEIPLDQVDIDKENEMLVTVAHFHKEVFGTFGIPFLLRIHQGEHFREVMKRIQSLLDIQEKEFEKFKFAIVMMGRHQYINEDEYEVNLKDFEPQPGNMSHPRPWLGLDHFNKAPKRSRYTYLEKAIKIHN
# Sequence of UniProt Q9Y5K5 (Q9Y5K5 whole entry, looked up): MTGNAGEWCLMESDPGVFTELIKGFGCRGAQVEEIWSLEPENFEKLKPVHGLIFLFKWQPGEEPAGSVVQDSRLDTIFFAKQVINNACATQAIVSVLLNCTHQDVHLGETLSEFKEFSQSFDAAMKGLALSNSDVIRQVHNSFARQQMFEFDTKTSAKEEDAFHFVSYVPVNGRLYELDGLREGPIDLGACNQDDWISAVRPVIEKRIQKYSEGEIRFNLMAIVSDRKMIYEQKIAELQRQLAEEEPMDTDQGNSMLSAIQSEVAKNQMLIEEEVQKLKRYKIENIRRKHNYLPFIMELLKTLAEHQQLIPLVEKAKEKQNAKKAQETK
# Sequence of UniProt O15213 (O15213 whole entry, looked up): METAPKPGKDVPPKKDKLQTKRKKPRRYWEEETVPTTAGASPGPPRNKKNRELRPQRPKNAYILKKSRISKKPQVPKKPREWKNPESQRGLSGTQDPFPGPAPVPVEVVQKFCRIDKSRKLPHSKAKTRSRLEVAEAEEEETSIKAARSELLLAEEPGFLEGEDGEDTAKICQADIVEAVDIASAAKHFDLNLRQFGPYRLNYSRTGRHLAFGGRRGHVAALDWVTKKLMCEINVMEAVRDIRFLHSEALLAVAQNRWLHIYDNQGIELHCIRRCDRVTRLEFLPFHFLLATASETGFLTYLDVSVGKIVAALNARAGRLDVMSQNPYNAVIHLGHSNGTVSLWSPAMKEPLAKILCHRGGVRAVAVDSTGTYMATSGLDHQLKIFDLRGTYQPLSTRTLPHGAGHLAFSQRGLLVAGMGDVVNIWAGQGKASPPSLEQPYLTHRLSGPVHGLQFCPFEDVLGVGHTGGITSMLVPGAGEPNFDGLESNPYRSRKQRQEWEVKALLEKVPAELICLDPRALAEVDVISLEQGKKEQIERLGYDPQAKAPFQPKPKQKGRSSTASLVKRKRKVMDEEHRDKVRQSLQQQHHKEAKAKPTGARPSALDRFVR
# Sequence of UniProt P61960 (P61960 whole entry, looked up): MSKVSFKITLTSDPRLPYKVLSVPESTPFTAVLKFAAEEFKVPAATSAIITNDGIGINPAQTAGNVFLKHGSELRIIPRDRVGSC
# Sequence of UniProt Q9BTX3 (Q9BTX3 whole entry, looked up): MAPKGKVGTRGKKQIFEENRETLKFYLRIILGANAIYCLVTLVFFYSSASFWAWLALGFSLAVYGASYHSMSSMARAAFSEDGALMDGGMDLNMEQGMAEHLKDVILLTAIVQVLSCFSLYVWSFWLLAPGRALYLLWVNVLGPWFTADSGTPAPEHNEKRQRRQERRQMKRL
# Sequence of UniProt Q96AX1 (Q96AX1 whole entry, looked up): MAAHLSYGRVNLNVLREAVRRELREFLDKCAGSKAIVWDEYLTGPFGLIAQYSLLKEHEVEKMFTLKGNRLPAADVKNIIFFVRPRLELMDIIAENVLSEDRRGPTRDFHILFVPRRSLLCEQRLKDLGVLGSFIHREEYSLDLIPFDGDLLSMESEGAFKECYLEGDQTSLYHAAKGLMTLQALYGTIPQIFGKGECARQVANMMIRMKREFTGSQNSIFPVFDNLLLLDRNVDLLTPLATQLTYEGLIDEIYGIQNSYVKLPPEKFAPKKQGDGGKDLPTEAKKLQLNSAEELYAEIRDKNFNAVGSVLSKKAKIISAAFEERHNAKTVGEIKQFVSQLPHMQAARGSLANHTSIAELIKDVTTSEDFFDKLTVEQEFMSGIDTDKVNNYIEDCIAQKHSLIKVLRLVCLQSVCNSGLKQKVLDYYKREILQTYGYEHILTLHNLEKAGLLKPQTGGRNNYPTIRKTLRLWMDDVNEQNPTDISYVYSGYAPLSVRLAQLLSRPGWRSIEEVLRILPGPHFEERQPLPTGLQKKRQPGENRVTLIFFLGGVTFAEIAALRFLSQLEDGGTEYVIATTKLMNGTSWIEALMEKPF
# Sequence of UniProt O95379 (O95379 whole entry, looked up): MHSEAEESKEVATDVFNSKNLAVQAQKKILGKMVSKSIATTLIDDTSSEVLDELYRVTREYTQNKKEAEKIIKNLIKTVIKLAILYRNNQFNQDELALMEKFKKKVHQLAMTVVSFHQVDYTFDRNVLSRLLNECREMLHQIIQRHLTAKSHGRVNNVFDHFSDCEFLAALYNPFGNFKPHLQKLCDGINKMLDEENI
row,Target,log2 fold change
1,TRAPPC6B (UniProt Q86SZ2),-0.022
2,UCHL5 isoform 3 (UniProt Q9Y5K5),-0.012
3,XPOT (UniProt O43592),-0.035
4,TMEM208 (UniProt Q9BTX3),0.04
5,UFM1 (UniProt P61960),0.219
6,UQCR10 (UniProt Q9UDW1),0.036
7,USP7 (UniProt Q93009),-0.102
8,WDR46 (UniProt O15213),-0.159
9,TTI2 (UniProt Q6NXR4),-0.032
10,XPO1 (UniProt O14980),-0.013
11,TRMT10A (UniProt Q8TBZ6),0.056
12,TMEM87B (UniProt Q96K49),0.139
13,VPS13B (UniProt Q7Z7G8),0.05
14,VPS33A (UniProt Q96AX1),-0.017
15,VWA3B isoform 6 (UniProt Q502W6),0.043

# Compound: C=CC(=O)N1CCC[C@@H](n2nc(-c3ccc(Oc4ccccc4)cc3)c3c(N)ncnc32)C1 [ibrutinib]
# Assay: as above
# Procedure, shortened: as §1
row,Target,log2 fold change
1,TMEM223 (UniProt A0PJW6),0.006
2,USP25 isoform 3 (UniProt Q9UHP3),-0.002
3,VPS41 (UniProt P49754),-0.033
4,WDR47 (UniProt O94967),0.055
5,TMEM128 (UniProt Q5BJH2),-0.025
6,WDR41 (UniProt Q9HAD4),-0.022
7,TMEM9 (UniProt Q9P0T7),0.039
8,VPS51 (UniProt Q9UID3),-0.015
9,TYW1 (UniProt Q9NV66),-0.043
10,TUBAL3 (UniProt A6NHL2),-0.005
11,TOM1L1 (UniProt O75674),-0.001
12,TPR (UniProt P12270),-0.048
13,TP53BP1 isoform 2 (UniProt Q12888),-0.046
14,TRAPPC2L (UniProt Q9UL33),0.003
15,U2AF1 isoform 2 (UniProt Q01081),0.073
16,TMEM9B (UniProt Q9NQ34),0.038
17,VPS37A (UniProt Q8NEZ2),-0.011
18,WEE1 (UniProt P30291),0.013
19,TNFAIP8 isoform 4 (UniProt O95379),-0.036

row,Target,log2 fold change
1,UBAP2L isoform 5 (UniProt Q14157),0.04
2,WDR43 (UniProt Q15061),0.019
3,UFD1 isoform 1 (UniProt Q92890),-0.018
4,TRAPPC6B (UniProt Q86SZ2),0.032
5,UCHL5 isoform 3 (UniProt Q9Y5K5),-0.222
6,XPOT (UniProt O43592),-0.061
7,TMEM208 (UniProt Q9BTX3),-0.09
8,UFM1 (UniProt P61960),0.026
9,UQCR10 (UniProt Q9UDW1),0.019
10,USP7 (UniProt Q93009),-0.021
11,WDR46 (UniProt O15213),0.099
12,TTI2 (UniProt Q6NXR4),-0.006
13,XPO1 (UniProt O14980),-0.045
14,TRMT10A (UniProt Q8TBZ6),-0.009
15,TMEM87B (UniProt Q96K49),-0.084
16,VPS13B (UniProt Q7Z7G8),-0.013
17,VPS33A (UniProt Q96AX1),-0.021
18,VWA3B isoform 6 (UniProt Q502W6),-0.069

# Compound: CC(=O)c1cnc2ccc(-c3cc(Cl)c(O)c(Cl)c3)nc2c1N[C@H]1CC[C@H](CN(C)C)CC1
# Assay: as above
# Procedure, shortened: as §1
row,Target,log2 fold change
1,TMEM223 (UniProt A0PJW6),-0.101
2,USP25 isoform 3 (UniProt Q9UHP3),-0.019
3,VPS41 (UniProt P49754),-0.019
4,WDR47 (UniProt O94967),0.028
5,TMEM128 (UniProt Q5BJH2),0.45 (active)
6,WDR41 (UniProt Q9HAD4),-0.023
7,TMEM9 (UniProt Q9P0T7),0.012
8,VPS51 (UniProt Q9UID3),0.009
9,TYW1 (UniProt Q9NV66),-0.096
10,TUBAL3 (UniProt A6NHL2),-0.039
11,TOM1L1 (UniProt O75674),-0.014
12,TPR (UniProt P12270),0.247
13,TP53BP1 isoform 2 (UniProt Q12888),-0.002
14,TRAPPC2L (UniProt Q9UL33),-0.004
15,U2AF1 isoform 2 (UniProt Q01081),-0.519 (active)
16,TMEM9B (UniProt Q9NQ34),-0.083
17,VPS37A (UniProt Q8NEZ2),-0.07
18,WEE1 (UniProt P30291),-1.1 (active)
19,TNFAIP8 isoform 4 (UniProt O95379),-0.036

row,Target,log2 fold change
1,UBAP2L isoform 5 (UniProt Q14157),0.017
2,WDR43 (UniProt Q15061),0.012
3,UFD1 isoform 1 (UniProt Q92890),-0.005
4,TRAPPC6B (UniProt Q86SZ2),-0.001
5,UCHL5 isoform 3 (UniProt Q9Y5K5),-0.021
6,XPOT (UniProt O43592),0.064
7,TMEM208 (UniProt Q9BTX3),0.078
8,UFM1 (UniProt P61960),0.003
9,UQCR10 (UniProt Q9UDW1),-0.077
10,USP7 (UniProt Q93009),-0.078
11,WDR46 (UniProt O15213),0.15
12,TTI2 (UniProt Q6NXR4),0.005
13,XPO1 (UniProt O14980),0.011
14,TRMT10A (UniProt Q8TBZ6),-0.065
15,TMEM87B (UniProt Q96K49),-0.046
16,VPS13B (UniProt Q7Z7G8),-0.016
17,VPS33A (UniProt Q96AX1),-0.001
18,VWA3B isoform 6 (UniProt Q502W6),0.013
